The values below come from PubChem BioAssay (Tox21).

Where “and” joins values, the source holds several entries; their conditions need not be identical. Equal entries are not always repeated. Inconclusive results are not listed. A call without a number means that no potency is given here. Unmarked numbers belong to inactive results. Calls of active or inactive are those of the source. The call rests on the fitted dose curve.
Potency means the concentration at half of the fitted maximal effect.

The nature of this assay: qHTS assay for small molecules that induce genotoxicity in human embryonic kidney cells expressing luciferase-tagged ATAD5 - cell viability (AID 651634). Further: nearly all actives have a fitted effect of over 25% in size. The note with it: HEK293T ATAD5-luc cells viability, CellTiter-Fluor, 15.5 h; series mostly up to 83.3 µM; activity, negative = cytotoxicity: at the top concentration. The text has this: National Center for Advancing Translational Sciences [NCATS]
NIH Chemical Genomics Center [NCGC]
U.S. Environmental Protection Agency [EPA]
National Institutes of Environmental Health Sciences [NIEHS]
National Toxicology Program [NTP]
U.S. Food and Drug Administration [FDA]
Enhanced Level of Genome Instability Gene 1 (ELG1; human ATAD5) protein levels increase in response to various types of DNA damage. Using a luciferase reporter-gene tagged with ElG1, a cell-based assay [developed by Kyungjae Myung, NHGRI, NIH] was used to measure the induction of ATAD5 in human embryonic kidney cells (HEK293T). So, increase in luciferase activity can be used to identify the compounds that cause genetic stress. In addition to genotoxicity, these cells were also used to test for cytotoxicity by measuring the protease activity within live cells.
Tox21 Assay Protocol Summary:
For cytotoxicity screening, 2,000 cells in 5 uL/well were dispensed into white, solid-bottom 1536-well plates using a Multidrop Combi (Thermo Scientific) dispenser. Following transfer of 23 nL compound or DMSO vehicle by a pin tool, the plates were incubated 15.5 hr at 37C and 5% CO2. 1 ul CellTiter-Fluor reagent (Promega, Madison, WI) was then added to each plate and following 30 min incubation at 37C, fluorescence intensity was quantified on a ViewLux CCD-based plate reader.
With `CCCCCCCCCCCCOCC1CO1` (stereo not given), the Potency result was “inactive”.
On the same count and under the same terms, to `CCCCCCC(C)(C)S` belongs “inactive”; to `CCCCCCCCCC(=O)O`, “inactive”.
On to `OC[C@@H](O)[C@H](O)[C@H](O)[C@@H](O)CO`, for which the Potency entry is “inactive”.
Consider `CC1=C(/C=C/C(C)=C/C=C/C(C)=C/CO)C(C)(C)CCC1`, for which the Potency entry was “inactive”.
For the compound `Cc1cc(O)c2c(c1)C(=O)c1cc(O)cc(O)c1C2=O`, the Potency was 23.8 µM (active) and 54.5 µM (active).
For the compound `O=[N+]([O-])c1cccc(Cl)c1`, the Potency result was “inactive”.
As for `CCCCCCCCCCC=CC1CC(=O)OC1=O` (stereo not given), the “activity, negative = cytotoxicity” value was 10.3%.
In the case of `NC(=O)NNc1ccccc1`, the Potency result is “inactive”.
Regarding `CC(C)NCC(O)COc1cccc2ccccc12` (stereo not given), the Potency entry is “inactive”.
For `CC1(C)O[C@@H]2C[C@H]3[C@@H]4C[C@H](F)C5=CC(=O)CC[C@]5(C)[C@H]4[C@@H](O)C[C@]3(C)[C@]2(C(=O)CO)O1`, the Potency result was “inactive”.
With `Cc1cc(=O)[nH]c(C(C)C)n1`, the Potency result is “inactive”.
Same read-out and setting: with `C=CC(=O)OCCCCCCCC(C)C` the entry was “inactive”; with `OCC#CCO`, “inactive”; with `O=C(O)c1ccc([N+](=O)[O-])cc1`, “inactive”.
Regarding `CC1COc2ccccc2N1C(=O)C(Cl)Cl` (stereo not given), the Potency result is “inactive”.
Turning to `O=C1CCCCC1`, the Potency entry was “inactive”.
Regarding `COCC(C)O` (stereo not given), the Potency entry was “inactive”.
For the compound `CCCCC(CC)COC(C)=O` (stereo not given), the Potency result was “inactive”.
Regarding `C/C=C(C)/C=C/C=C(C)C`, the Potency result is “inactive”.
As to `NCCc1ccc(O)c(O)c1`, the Potency entry was “inactive”.
Regarding `CCCCCCCCC`, the Potency entry is “inactive”.
For the compound `Cc1ccc(N)c(S(=O)(=O)O)c1`, the Potency result was “inactive”.
For the compound `S=c1nc[nH]c2nc[nH]c12`, the “activity, negative = cytotoxicity” value is -8.47%.
In the case of `CC(=O)[C@@]1(O)CC[C@H]2[C@@H]3CCC4=CC(=O)CC[C@]4(C)[C@H]3CC[C@@]21C`, the Potency entry is “inactive”.
In the case of `O=S(=O)(O)CCS`, the Potency result is “inactive”.
For the compound `Clc1cc(Cl)c(Cl)cc1Cl`, the Potency result was “inactive”.
Take `COC(=O)c1ccc(C(=O)OC)cc1`: the Potency entry is “inactive”.
In the case of `CCCCC(CC)COC(=O)/C=C\C(=O)OCC(CC)CCCC` (stereo not given), the Potency entry was “inactive”.
Take `CCCCC/C=C\C/C=C\CCCCCCCC(=O)OC`: the “activity, negative = cytotoxicity” value was 8.46%.
For `O=C(Oc1ccccc1)c1ccc(O)cc1`, the Potency result is “inactive”.
On to `C=C(C)C(=O)OCCCCCCCCCCCC`, for which the Potency result was “inactive”.
As to `O=C1N=C(O)CN1/N=C/c1ccc(-c2ccc([N+](=O)[O-])cc2)o1`, the “activity, negative = cytotoxicity” value was -17.7%.
As to `C[C@@H](O)[C@H]1C(=O)N2C(C(=O)O)=C(S[C@@H]3CN[C@H](C(=O)N(C)C)C3)[C@H](C)[C@H]12`, the “activity, negative = cytotoxicity” value was -7.64%.
The same measure, in the same setting: to `O=Nc1ccc(O)cc1` belongs 10.4%.
In the case of `C=C(C)C(=O)OCC(CC)(COC(=O)C(=C)C)COC(=O)C(=C)C`, the Potency result is “inactive”.
On to `CC1=CC[C@H]2C[C@@H]1C2(C)C`, for which the Potency result was “inactive”.
Turning to `CC(=O)CCc1ccccc1`, the Potency entry was “inactive”.
As to `CN(C)c1cccc(O)c1`, the Potency entry was “inactive”.
Regarding `OC[C@@H](O)[C@@H](O)[C@H](O)[C@@H](O)CO`, the Potency entry is “inactive”.
